Inconclusive results are not listed. A call without a number means that no potency is given here. A number with no mark means an inactive call. Calls of active or inactive are those of the source. Calls come from the whole dose curve; as a rule, active = well fitted curve in the direction sought with a large enough effect in the repeat runs; inconclusive = weak or mixed curves; inactive = no such curve, though single readings can be large; an effect the other way counts as inactive or inconclusive.
How the values were obtained:
[1] = A CellTox Green Cytotoxicity Assay to monitor cytotoxicity in HepG2 cells - 32 hour (AID 1224883); note: nearly all actives have a fitted effect of over 50% in size; note: potency is the fitted concentration of half-maximal effect
Outline: (§1)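 Real-time, homogeneous cytotoxicity readout: dead-cell DNA staining by CellTox Green in HepG2 monolayers, fluorescence measured at timed intervals up to 40 h of continuous compound exposure.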

[2] = A CellTox Green Cytotoxicity Assay to monitor cytotoxicity in HEK293 cells - 8 hour (AID 1224884); note: nearly all actives have a fitted effect of over 35% in size; note: potency is the fitted concentration of half-maximal effect
Outline: (§2)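 Cytotoxicity was tracked continuously in HEK293 cells by a DNA-binding dye excluded from viable cells. Compounds were transferred in DMSO 5 h after seeding; fluorescence was recorded at intervals up to 40 h.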

[3] = qHTS RealTime-Glo MT Cell Viability Assay in HepG2 cells - 16 hour (AID 1224885); note: nearly all actives have a fitted effect of over 50% in size; note: potency is the fitted concentration of half-maximal effect
Outline: (§3)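 HepG2 cells were seeded at 600 cells/well together with NanoLuc luciferase and a cell-permeant prosubstrate, preincubated 5 h at 37 C/5% CO2, then pin-dosed with compounds in DMSO. Nonlytic luminescence from viable cells was read at each time point.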

[4] = qHTS RealTime-Glo MT Cell Viability Assay in HEK293 cells - 24 hour (AID 1224886); note: nearly all actives have a fitted effect of over 50% in size; note: potency is the fitted concentration of half-maximal effect; for activity change, negative = cytotoxicity: top concentration of the series differs between compounds
Outline: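 HEK293 cells were seeded at 600 cells/well together with NanoLuc luciferase and cell-permeant prosubstrate, preincubated 5 h at 37 C/5% CO2, then given compound in DMSO by pintool. Luminescence from viable-cell prosubstrate reduction was read repeatedly over 40 h.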

[5] = qHTS RealTime-Glo MT Cell Viability Assay in HEK293 cells - 8 hour (AID 1224887); note: nearly all actives have a fitted effect of over 50% in size; note: potency is the fitted concentration of half-maximal effect; for activity change, negative = cytotoxicity: top concentration of the series differs between compounds
Outline: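 Nonlytic bioluminescent viability monitoring. HEK293 at 600 cells/well with reagent; 5 h settle; compound transfer by pintool; plates held at 37 C and read at set time points.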

[6] = A CellTox Green Cytotoxicity Assay to monitor cytotoxicity in HEK293 cells - 16 hour (AID 1224888); note: nearly all actives have a fitted effect of over 35% in size; note: potency is the fitted concentration of half-maximal effect
Outline: as §2

[7] = qHTS RealTime-Glo MT Cell Viability Assay in HepG2 cells - 0 hour (AID 1224889); note: nearly all actives have a fitted effect of over 50% in size
Outline: as §3

[8] = A CellTox Green Cytotoxicity Assay to monitor cytotoxicity in HepG2 cells - 8 hour (AID 1224890); note: nearly all actives have a fitted effect of over 45% in size
Outline: as §1

[9] = qHTS assay to identify small molecule antagonists of the estrogen receptor alpha (ER-alpha) signaling pathway using the BG1 cell line in the presence of 0.1 nM 17-beta-estradiol - cell viability counter screen (AID 1259241); note: nearly all actives have a fitted effect of over 40% in size; note: potency is the fitted concentration of half-maximal effect
Outline: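 Cytotoxicity counter-screen: live-cell protease activity measured by fluorescence (30 min reagent step) in the same wells. Cells were VM7Luc4E2 with endogenous ER-alpha and ERE-driven luciferase, treated 22 hr at 37C alongside 0.1 nM 17beta-estradiol final.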

[10] = qHTS assay to identify small molecule antagonists of the androgen receptor (AR) signaling pathway using the MDA cell line in the presence of 0.5 nM R1881 - cell viability counter screen (AID 1259242); note: nearly all actives have a fitted effect of over 45% in size; note: potency is the fitted concentration of half-maximal effect
Outline: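 Cytotoxicity toward MDA-kb2 cells is measured by CellTiter-Fluor live-cell protease fluorescence after 16 hr compound exposure at 37C in the presence of 0.5 nM R1881 stimulator.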

SMILES: Cn1cccc1
- Potency [1]: inactive
- Potency [2]: inactive
- Potency [3]: inactive
- Potency [4]: inactive
- Potency [5]: inactive
- Potency [6]: inactive
- Potency [7]: inactive
- Potency [8]: inactive
- Potency [9]: inactive
- Potency [10]: inactive

SMILES: CCc1cccc(CC)c1N(COC)C(=O)CS(=O)(=O)O
- Potency [1]: inactive
- Potency [2]: inactive
- Potency [3]: inactive
- Potency [4]: inactive
- Potency [5]: inactive
- Potency [6]: inactive
- Potency [7]: inactive
- Potency [8]: inactive
- Potency [9]: inactive
- Potency [10]: inactive

SMILES: CCOC(=O)CC(C)O (centres undefined)
- Potency [1]: inactive
- Potency [2]: inactive
- Potency [3]: inactive
- Potency [4]: inactive
- Potency [5]: inactive
- Potency [6]: inactive
- Potency [9]: inactive
- Potency [10]: inactive

SMILES: C=CC(=O)OCCN(CC)CC
- Potency [1]: inactive
- Potency [2]: inactive
- Potency [3]: inactive
- Potency [4]: inactive
- Potency [5]: inactive
- Potency [6]: inactive
- Potency [7]: inactive
- Potency [9]: inactive
- Potency [10]: inactive

SMILES: CCc1cccc(C)c1
- Potency [1]: inactive
- Potency [2]: inactive
- Potency [3]: inactive
- Potency [4]: inactive
- Potency [5]: inactive
- Potency [6]: inactive
- Potency [7]: inactive
- Potency [9]: inactive
- Potency [10]: inactive

SMILES: CCOC(=O)COc1ccc(C)cc1
- Potency [1]: inactive
- Potency [2]: inactive
- Potency [3]: inactive
- Potency [4]: inactive
- Potency [5]: inactive
- Potency [6]: inactive
- Potency [7]: inactive
- Potency [8]: inactive
- Potency [9]: inactive
- Potency [10]: inactive

SMILES: O=c1cccc[nH]1
- Potency [1]: inactive
- Potency [2]: inactive
- Potency [3]: inactive
- Potency [4]: inactive
- Potency [5]: inactive
- Potency [7]: inactive
- Potency [8]: inactive
- Potency [9]: inactive
- Potency [10]: inactive

SMILES: O=C1C=CC(=O)N1c1ccccc1
- Potency [1]: 13.8 µM (active)
- Potency [2]: 24.5 µM (active)
- Potency [3]: 15.5 µM (active)
- Potency [4]: 12.3 µM (active)
- Potency [5]: 43.6 µM (active)
- Potency [6]: 13.8 µM (active)
- Potency [7]: inactive
- Potency [9]: 61.1 µM (active)
- Potency [10]: 61.1 µM (active)

SMILES: CC(=O)Nc1ccc(O)cc1
- Potency [1]: inactive
- Potency [2]: inactive
- Potency [3]: inactive
- Potency [4]: inactive
- Potency [5]: inactive
- Potency [6]: inactive
- Potency [7]: inactive
- Potency [9]: inactive
- Potency [10]: inactive

SMILES: CN(C)CCOC(c1ccccc1)c1ccccc1 (tested in a mixture with another compound)
- Potency [1]: inactive
- Potency [2]: inactive
- Potency [3]: inactive
- Potency [4]: inactive
- Potency [5]: inactive
- Potency [6]: inactive
- Potency [7]: inactive
- Potency [8]: inactive
- Potency [10]: inactive

SMILES: Cc1occc1SSc1ccoc1C
- Potency [1]: 54.9 µM (active)
- Potency [2]: inactive
- Potency [3]: inactive
- Potency [4]: inactive
- Potency [5]: inactive
- Potency [6]: inactive
- Potency [9]: inactive
- Potency [10]: inactive

SMILES: N#CSCSc1nc2ccccc2s1
- Potency [1]: 24.5 µM (active)
- Potency [2]: inactive
- Potency [3]: 43.6 µM (active)
- Potency [4]: 15.5 µM (active)
- Potency [5]: 21.9 µM (active)
- Potency [6]: inactive
- Potency [7]: inactive
- Potency [9]: inactive

SMILES: CC(C)c1ccccc1N
- Potency [1]: inactive
- Potency [2]: inactive
- Potency [3]: inactive
- Potency [4]: inactive
- Potency [5]: inactive
- Potency [6]: inactive
- Potency [7]: inactive
- Potency [8]: inactive
- Potency [9]: inactive
- Potency [10]: inactive

SMILES: CCOC(OCC)C(=O)c1ccccc1
- Potency [1]: inactive
- Potency [2]: inactive
- Potency [3]: inactive
- Potency [4]: inactive
- Potency [5]: inactive
- Potency [6]: inactive
- Potency [7]: inactive
- Potency [9]: inactive
- Potency [10]: inactive

SMILES: CCCCCCCC(=O)OCC
- Potency [1]: inactive
- Potency [2]: inactive
- Potency [3]: inactive
- Potency [4]: inactive
- Potency [5]: inactive
- Potency [6]: inactive
- Potency [7]: inactive
- Potency [9]: inactive
- Potency [10]: inactive

SMILES: CCC(=O)OCCc1ccccc1
- Potency [1]: inactive
- Potency [2]: inactive
- Potency [3]: inactive
- Potency [4]: inactive
- Potency [5]: inactive
- Potency [6]: inactive
- Potency [8]: inactive
- Potency [9]: inactive
- Potency [10]: inactive

SMILES: Cc1cc(=O)[nH]c(=O)[nH]1
- Potency [1]: inactive
- Potency [2]: inactive
- Potency [3]: inactive
- Potency [4]: inactive
- Potency [5]: inactive
- Potency [6]: inactive
- Potency [7]: inactive
- Potency [9]: inactive
- Potency [10]: inactive

SMILES: CO[Si](CCC1CCC2OC2C1)(OC)OC (centres undefined)
- Potency [1]: inactive
- Potency [2]: inactive
- Potency [3]: inactive
- Potency [4]: inactive
- Potency [5]: inactive
- Potency [6]: inactive
- Potency [7]: inactive
- Potency [8]: inactive
- Potency [9]: inactive
- Potency [10]: inactive

SMILES: NCCCCCCNCCCCCCN
- Potency [1]: inactive
- Potency [2]: inactive
- Potency [3]: inactive
- Potency [4]: inactive
- Potency [5]: inactive
- Potency [6]: inactive
- Potency [7]: inactive
- Potency [8]: inactive
- Potency [10]: inactive

SMILES: CCC(C)C(=O)OC (centres undefined)
- Potency [1]: inactive
- Potency [2]: inactive
- Potency [3]: inactive
- Potency [4]: inactive
- Potency [5]: inactive
- Potency [6]: inactive
- Potency [8]: inactive
- Potency [9]: inactive
- Potency [10]: inactive

SMILES: CCO[Si](CCCSSSSCCC[Si](OCC)(OCC)OCC)(OCC)OCC
- Potency [1]: inactive
- Potency [2]: inactive
- Potency [3]: inactive
- Potency [4]: inactive
- Potency [5]: inactive
- Potency [7]: inactive
- Potency [8]: inactive
- Potency [9]: inactive

SMILES: O=S(=O)(O)c1cc(S(=O)(=O)O)c2ccc3c(S(=O)(=O)O)cc(S(=O)(=O)O)c4ccc1c2c43
- cytotoxicity increase [1]: -9.89% [at 15.8 µM]
- cytotoxicity increase [2]: -7.26% [at 15.8 µM]
- activity change, negative = cytotoxic [3]: 2.01% [at 15.8 µM]
- activity change, negative = cytotoxicity [4]: 1.56% [at 15.8 µM]
- activity change, negative = cytotoxicity [5]: -2.93% [at 15.8 µM]
- activity change [6]: -3.56% [at 15.8 µM, stronger effect = higher value]
- cytotoxicity increase [8]: 7.21% [at 15.8 µM]
- activity change, negative = cytotoxicity [9]: -2.07% [at 19 µM]
- viability change, negative = cytotoxic [10]: -1.34% [at 19 µM]

Source: PubChem BioAssay (Tox21)
